Data taken from PubChem BioAssay (NCI).
The panel holds about 83,000 compounds, 20% with a hit somewhere; the sample as a whole holds those more often.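 The endpoint reported here, percent growth, reads 100 for growth as untreated, 0 for no net growth and -100 for all cells dead.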 Active and inactive are the calls of the source. The calls were made as follows: active = growth percent below 10; inactive = the rest.

How the values were obtained:
Assay in all cases: NCI-60 one-dose screen, 48 h (100 = growth as untreated, 0 = no growth, -100 = all killed)
Details in all cases: 10 µM unless noted
DU-145 prostate = test system: DU-145 prostate
K-562 leukemia = test system: K-562 leukemia
MALME-3M melanoma = test system: MALME-3M melanoma
MDA-MB-231 breast = test system: MDA-MB-231 breast
SF-268 CNS = test system: SF-268 CNS
SF-295 CNS = test system: SF-295 CNS
SF-539 CNS = test system: SF-539 CNS
UACC-257 melanoma = test system: UACC-257 melanoma
M14 melanoma = test system: M14 melanoma

Measured: growth

COc1cccc2cc(-c3cc4ccccc4[nH]3)/c(=N/C(=S)Nc3ccc(C)cc3)oc12
inactive: DU-145 prostate 66.4% | K-562 leukemia 80.4% | MALME-3M melanoma 66.6% | MDA-MB-231 breast 39.4% | SF-268 CNS 72.3% | SF-295 CNS 79.5% | SF-539 CNS 45.7% | UACC-257 melanoma 103% | M14 melanoma 95%

O=S(=O)(c1ccccc1)N1CCCc2ccccc21
inactive: DU-145 prostate 112% | K-562 leukemia 97% | MALME-3M melanoma 93.6% | MDA-MB-231 breast 98.8% | SF-268 CNS 95.5% | SF-295 CNS 98.5% | SF-539 CNS 102% | UACC-257 melanoma 96.3% | M14 melanoma 102%

Cc1ccc2[nH]c(=S)n(-c3ccc(S(=O)(=O)Nc4ccc(Cl)nn4)cc3)c(=O)c2c1
inactive: DU-145 prostate 109% | K-562 leukemia 102% | MALME-3M melanoma 101% | MDA-MB-231 breast 101% | SF-268 CNS 101% | SF-295 CNS 104% | SF-539 CNS 95.6% | UACC-257 melanoma 99.7%
active: M14 melanoma -69.5%

COc1cc(/C=C/C(=O)c2ccc(Nc3ncnc4ccccc34)cc2)cc(OC)c1
inactive: DU-145 prostate 71.7% | MALME-3M melanoma 106% | MDA-MB-231 breast 82.9% | SF-268 CNS 38.1% | SF-295 CNS 60.8% | SF-539 CNS 71.6% | UACC-257 melanoma 93.5% | M14 melanoma 24.7%
active: K-562 leukemia 4.61%

O=c1nc2n(nc1/C=C/c1ccco1)CC(c1ccc(Cl)cc1)=NN2
inactive: DU-145 prostate 115% | K-562 leukemia 53.6% | MALME-3M melanoma 92% | MDA-MB-231 breast 117% | SF-268 CNS 109% | SF-295 CNS 97.9% | SF-539 CNS 104% | UACC-257 melanoma 104% | M14 melanoma 104%

COc1cc(C2CC(c3cccc(Nc4ccncc4)c3)=NN2c2ccc(Cl)cc2)cc(OC)c1OC (stereo unspecified)
active: DU-145 prostate -17.5% | K-562 leukemia -0.526% | MALME-3M melanoma -85.2% | SF-295 CNS -55.1% | UACC-257 melanoma -6.07%
inactive: MDA-MB-231 breast 24.8% | SF-268 CNS 44.5% | SF-539 CNS 68.3% | M14 melanoma 101%

c1ccc(C2CC(c3cccc(Nc4ccncc4)c3)=NN2c2ccccc2)cc1 (stereo unspecified)
inactive: DU-145 prostate 67.7% | MDA-MB-231 breast 75.3% | SF-268 CNS 86.6% | SF-295 CNS 78.6% | SF-539 CNS 78.1% | UACC-257 melanoma 34%
active: K-562 leukemia 0.756% | MALME-3M melanoma -12.1% | M14 melanoma -57.4%

CC(=O)NCCCS(=O)(=O)O
inactive: DU-145 prostate 118% | K-562 leukemia 94.8% | MALME-3M melanoma 106% | MDA-MB-231 breast 102% | SF-268 CNS 111% | SF-295 CNS 94.6% | SF-539 CNS 99.5% | UACC-257 melanoma 104% | M14 melanoma 111%

Cc1c([N+](=O)[O-])cc(C(C)(C)C)cc1[N+](=O)[O-]
inactive: DU-145 prostate 107% | K-562 leukemia 112% | MALME-3M melanoma 118% | MDA-MB-231 breast 107% | SF-268 CNS 93.3% | SF-295 CNS 97.6% | SF-539 CNS 104% | UACC-257 melanoma 85.4% | M14 melanoma 107%

O=S(=O)(c1cccc(NC2=Nc3cccc4cccc2c34)c1)N1CCCC1
inactive: DU-145 prostate 90.4% | K-562 leukemia 19.3% | MALME-3M melanoma 64.1% | MDA-MB-231 breast 77.1% | SF-268 CNS 79.1% | SF-295 CNS 59% | SF-539 CNS 74.9% | UACC-257 melanoma 64.9% | M14 melanoma 69.5%

O=S(=O)(NCCCNc1nccc(-c2c(-c3ccccc3)nc3occn23)n1)c1ccc(Cl)cc1
inactive: DU-145 prostate 85.5% | K-562 leukemia 50.6% | MALME-3M melanoma 91.8% | MDA-MB-231 breast 93.3% | SF-268 CNS 80% | SF-295 CNS 93.3% | SF-539 CNS 110% | UACC-257 melanoma 105% | M14 melanoma 71%

O=C(Nc1nc2ccc(C(=O)N3CCN(c4ccc(Cl)c(Cl)c4)CC3)cc2s1)c1ccc(NCCc2ccccc2)c([N+](=O)[O-])c1
inactive: DU-145 prostate 101% | K-562 leukemia 84.2% | MALME-3M melanoma 86.8% | MDA-MB-231 breast 86.2% | SF-268 CNS 97% | SF-295 CNS 96.4% | SF-539 CNS 101% | UACC-257 melanoma 99.4% | M14 melanoma 98.5%

O=C1CCCCCCCCC(O)C(O)CCCC(c2cccs2)O1 (stereo unspecified)
inactive: DU-145 prostate 117% | K-562 leukemia 96% | MALME-3M melanoma 107% | MDA-MB-231 breast 84.8% | SF-268 CNS 95.9% | SF-295 CNS 93.7% | SF-539 CNS 106% | UACC-257 melanoma 60.9% | M14 melanoma 99.7%

COc1cc2nc(Cc3ccc(C)cc3)[nH]c(=O)c2cc1OC
inactive: DU-145 prostate 100% | K-562 leukemia 94.3% | MALME-3M melanoma 277% | MDA-MB-231 breast 98.8% | SF-268 CNS 105% | SF-295 CNS 121% | SF-539 CNS 104% | UACC-257 melanoma 105% | M14 melanoma 113%

COc1ccc(Cn2nc(-c3ccccc3)c3c2CCc2cnoc2-3)cc1
inactive: DU-145 prostate 96.9% | K-562 leukemia 36.3% | MALME-3M melanoma 109% | MDA-MB-231 breast 55.6% | SF-268 CNS 81% | SF-295 CNS 59.5% | SF-539 CNS 85.4% | UACC-257 melanoma 90.9% | M14 melanoma 89.2%

COc1ccc(-c2nc(N=Nc3c(O)[nH]c4ccccc34)nc(N3CCOCC3)c2C#N)cc1
inactive: DU-145 prostate 63.7% | K-562 leukemia 75% | MALME-3M melanoma 51% | MDA-MB-231 breast 42.6% | SF-268 CNS 62.4% | SF-295 CNS 86.4% | UACC-257 melanoma 73.6% | M14 melanoma 60.9%
active: SF-539 CNS -47.2%

ClCC1(Cn2cnc3c(Cl)nc(Cl)nc32)COC1
inactive: DU-145 prostate 67.8% | K-562 leukemia 64.7% | MALME-3M melanoma 102% | MDA-MB-231 breast 80.4% | SF-268 CNS 78% | SF-295 CNS 88.8% | SF-539 CNS 103% | UACC-257 melanoma 75.8% | M14 melanoma 62.6%

C/C(=C(/c1ccccc1)c1ccc(OCC(O)CNCCN2CCOCC2)cc1)c1ccccc1 (stereo unspecified)
inactive: DU-145 prostate 67.8% | MDA-MB-231 breast 29.4% | SF-268 CNS 78.5% | SF-295 CNS 71.2% | SF-539 CNS 72.8% | M14 melanoma 92.6%
active: K-562 leukemia 2.44% | MALME-3M melanoma -71.2% | UACC-257 melanoma -27.5%

CCCCCCCCCCCCCCCC(=O)OC[C@@]1(O)C[C@@]23CC[C@@H]4C(C)(C)CCC[C@@]4(C)[C@@H]2CC[C@H]1C3
active: M14 melanoma -51.8%
inactive: DU-145 prostate 108% | K-562 leukemia 59.3% | MALME-3M melanoma 112% | MDA-MB-231 breast 96% | SF-268 CNS 110% | SF-295 CNS 111% | SF-539 CNS 108% | UACC-257 melanoma 104%

O=C(N/N=C/c1ccncc1)c1ccccc1Nc1cccc(C(F)(F)F)c1
inactive: DU-145 prostate 69.2% | K-562 leukemia 77.7% | MALME-3M melanoma 92.8% | MDA-MB-231 breast 79.8% | SF-268 CNS 69.5% | SF-295 CNS 94.5% | SF-539 CNS 112% | UACC-257 melanoma 62.9% | M14 melanoma 87.4%

Clc1ccc(N2N=C(c3cccc(Nc4ccncc4)c3)CC2c2ccccc2)cc1 (stereo unspecified)
active: M14 melanoma -55.4%
inactive: DU-145 prostate 100% | K-562 leukemia 46% | MALME-3M melanoma 93.5% | MDA-MB-231 breast 93.2% | SF-268 CNS 78.1% | SF-295 CNS 102% | SF-539 CNS 86% | UACC-257 melanoma 101%

NC(=O)c1cccc(-c2ccccc2N2CCCCC2)c1
inactive: DU-145 prostate 99.8% | K-562 leukemia 85.1% | MALME-3M melanoma 80.8% | MDA-MB-231 breast 100% | SF-268 CNS 94% | SF-295 CNS 89.4% | SF-539 CNS 97.8% | UACC-257 melanoma 99.3% | M14 melanoma 94.6%

CCC(C)C(N)C(=O)NNc1n[nH]c(=S)n1N (stereo unspecified)
inactive: DU-145 prostate 109% | K-562 leukemia 102% | MALME-3M melanoma 101% | MDA-MB-231 breast 101% | SF-268 CNS 98.2% | SF-295 CNS 103% | SF-539 CNS 94.7% | UACC-257 melanoma 99.4% | M14 melanoma 100%

CCNC(=O)c1[nH]cc(-c2ccc(OC)cc2)c1-c1cc(OC)cc(OC)c1
inactive: DU-145 prostate 108% | K-562 leukemia 45.1% | MALME-3M melanoma 93% | MDA-MB-231 breast 82.1% | SF-268 CNS 96.7% | SF-295 CNS 96.7% | SF-539 CNS 99.2% | UACC-257 melanoma 103% | M14 melanoma 95.8%

COc1ccc(CNC(=O)COc2ccc(/C=N/Nc3nc4ccccc4s3)cc2)cc1
inactive: K-562 leukemia 34.8% | MALME-3M melanoma 24.1% | MDA-MB-231 breast 10.2% | SF-268 CNS 19.9% | SF-295 CNS 47.4% | SF-539 CNS 21.1% | UACC-257 melanoma 53.8% | M14 melanoma 54%
active: DU-145 prostate -49.1%

CC(C)Sc1nc(NN)c(C#N)c(-c2ccccc2)n1
inactive: DU-145 prostate 108% | K-562 leukemia 101% | MALME-3M melanoma 95.7% | MDA-MB-231 breast 99.3% | SF-268 CNS 100% | SF-295 CNS 98.7% | SF-539 CNS 89.9% | UACC-257 melanoma 102% | M14 melanoma 108%

CC(C)(C)CC(C)(C)Nc1c(-c2ccc(C(F)(F)F)cc2)nc2cnccn12
inactive: DU-145 prostate 93% | K-562 leukemia 65.6% | MALME-3M melanoma 103% | MDA-MB-231 breast 86% | SF-268 CNS 88.8% | SF-295 CNS 86.3% | SF-539 CNS 86% | UACC-257 melanoma 98.7%
active: M14 melanoma -54.1%

COc1cc(CNC(=O)CCCCC[P+](c2ccccc2)(c2ccccc2)c2ccccc2)c(OC)c2c1OCO2
inactive: DU-145 prostate 81.1% | K-562 leukemia 20.8% | MALME-3M melanoma 55.5% | MDA-MB-231 breast 72.8% | SF-268 CNS 66.9% | SF-295 CNS 87.2% | SF-539 CNS 73.1% | UACC-257 melanoma 21.2% | M14 melanoma 76.2%

O=C(Nc1ccc(Cl)cc1)Nc1ccc(Cl)c(Cl)c1
active: K-562 leukemia 4.12% | MALME-3M melanoma -1.33% | SF-295 CNS -50.7% | SF-539 CNS -19.2%
inactive: DU-145 prostate 10.7% | MDA-MB-231 breast 37.6% | SF-268 CNS 36.1% | UACC-257 melanoma 43% | M14 melanoma 22.8%
